The results in this text go back to PubChem BioAssay AID1347416 (National Center for Advancing Translational Sciences (NCATS), 2020).

In all, about 4,100 compounds went through this assay and about 1,600 (39%) were called active. Inconclusive results (about 25%) are left out. Some of the results follow. Unmarked numbers belong to inactive results. The call rests on the fitted dose curve; in most records, active means well fitted inhibition curve with a large enough effect; inconclusive means small, poorly fitted or top-dose-only effect; inactive means no such curve, though single readings can be large or run the other way.
On the % scale 0 is the no-effect control and ±100 the full control effect; potency means the concentration at half of the fitted maximal effect.

The test in a line: qHTS Validation assay for Inhibitors of Plasmodium falciparum Dd2 growth in vitro. Further: nearly all actives have a fitted effect of over 70% in size. Particulars: P. falciparum Dd2 in RBCs, SYBR Green growth, 72 h; series mostly up to 28.7 µM; activity change, negative = inhibition: at the top concentration. The method in brief:
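P. falciparum Dd2-infected red blood cells (2.5% hematocrit, 0.3% parasitemia) grown 72 h at 37 °C under 5% O2 with compounds in a titration, 29 uM to 0.5 nM final. Growth read as SYBR Green-1 fluorescence after ~16 h lysis; artesunate 300 nM as positive control.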
Background: qHTS replaces the single test concentration by a dilution series.
Consider `O=C(c1ccc(F)c(F)c1)N1CCC2(CC1)N(c1ccccc1)C(=O)CS2(=O)=O`, for which the “activity change, negative = inhibition” value is 8.69%. In the case of `CC(C)c1nc2oc3c(NCC4CCCO4)ncnc3c2c2c1CCC2` (stereo not drawn), the “activity change, negative = inhibition” value is -24.5%. Turning to `Cc1ccccc1Nc1nnc(SCc2cc(=O)n3ccsc3n2)s1`, the “activity change, negative = inhibition” value was 4.3%. On to `Oc1ccccc1C1=NN(c2ccccc2)C(c2ccccc2)C1` (stereo not drawn), for which the Potency is 7.5 µM (active). Consider `CCOC(=O)c1c(C)oc2nc(C)nc(Nc3ccc(CC)cc3)c12`, for which the Potency is 7.5 µM (active). Same read-out and setting: to `O[C@]1(c2ccccc2)CCN(Cc2ccco2)C[C@H]1N1CCCC1` belongs 8.41 µM (active). `Cc1cccc(N2CCN(c3cccc(C)c3)C2c2cccnc2)c1`: the Potency is 5.96 µM (active). For the compound `O=C(NC1CCCN(c2cc(-c3ccccc3)[nH]n2)C1)c1ccccc1` (stereo not drawn), the “activity change, negative = inhibition” value is 1.56%. For the compound `O=C(Nc1ccc2oc(-c3cccc(F)c3)nc2c1)c1ccc2ccccc2c1`, the “activity change, negative = inhibition” value is 39.4%. `COc1ccc(-c2[nH]nc3ncc(-c4cccnc4)nc23)cc1F`: the Potency was 3.85 µM (active).

With `C=CCCC(CN1CCCC1)Oc1ccc(C(=O)N2CCCC2)cn1` (stereo not drawn), the Potency was 13.3 µM (active). As to `CCCCCCc1cc2cc(-c3nnc(-c4ccc(C)cc4)o3)c(=O)oc2cc1O`, the “activity change, negative = inhibition” value was 75.9%. Regarding `O=C(Nc1nccs1)C1c2ccccc2C(=O)N(C2CCCC2)C12CCCC2` (stereo not drawn), the Potency is 4.22 µM (active).

On to `O=C(NC[C@H]1O[C@@H](CO)[C@@H](O)[C@H]1N1CCN(c2cccc(C(F)(F)F)c2)CC1)c1cccs1`, for which the “activity change, negative = inhibition” value is -4.61%. Same read-out and setting: to `CCc1nc(NCc2cn[nH]c2-c2ccc(Cl)cc2)c2cnn(C)c2n1` belongs 56.2%; to `CN1CCNc2nc(COc3ccc(Oc4ccccc4)cc3)n(Cc3ccccc3)c2C1=O`, -10.4%. Turning to `CCCC1=[N+](CC)CCn2c(C)ccc21`, the “activity change, negative = inhibition” value was -15.7%. The same measure, in the same setting: to `CCN(CC)CCNC(=O)c1cn(CC)c2ccc(S(=O)(=O)N3CCOCC3)cc2c1=O` belongs 29.7%. Take `Cc1cn(-c2cc(C(=O)Nc3ccc(C)c(NC(=O)C(=O)c4c[nH]c5ccccc45)c3)cc(C(F)(F)F)c2)cn1`: the Potency is 2.11 µM (active). As to `CCCCC(=O)NC(c1ccccc1OC)c1ccc2cccnc2c1O` (stereo not drawn), the Potency is 5.31 µM (active). `COc1cccc(NC(=O)N[C@H]2[C@H](O)[C@@H](Oc3ccccc3)[C@@H]3OC[C@H]2O3)c1`: the “activity change, negative = inhibition” value was -19.2% [at 43.1 µM]. For the compound `Cc1ccc(CNCC(O)(c2ccccc2)c2ccc(Cl)cc2)cc1` (stereo not drawn), the Potency is 2.99 µM (active). Consider `Cc1ccc(Sc2ccc(NC(=O)CCl)cc2)cc1C`, for which the Potency was 9.44 µM (active). Turning to `COC(=O)C1=C(C)NC(C)=C(C(=O)OCCCN2CCC(c3ccccc3)(c3ccccc3)CC2)C1c1cccc([N+](=O)[O-])c1` (stereo not drawn), the Potency was 2.99 µM (active). For `O=C(CCCCn1c(=O)c2ccccc2n(CC(=O)Nc2ccccc2)c1=O)NCc1ccccc1Cl`, the “activity change, negative = inhibition” value is 33.3%. On the same count and under the same terms, to `Cc1cccc(OCCc2noc(C3CCN(C(=O)c4n[nH]c(=O)c5ccccc45)C3)n2)c1` (stereo not drawn) belongs -9.66%.

With `O=C(c1ccccc1F)N1CCCC2(C1)NC(=O)N(Cc1cccc(Cl)c1)C2=O` (stereo not drawn), the “activity change, negative = inhibition” value is -0.29%. Still for that read-out and setting: to `COc1ccc(OC)c(S(=O)(=O)NCCc2sc(C)nc2C)c1` belongs -7.9%. With `CC1(Cc2ccc3c(c2)OCO3)CCCN(C(=O)c2ccccc2-n2cncn2)C1` (stereo not drawn), the “activity change, negative = inhibition” value is -5.72%. Same read-out and setting: to `CO[C@H]1C(=O)N(C2CCN(S(=O)(=O)c3cccnc3)CC2)[C@H]1c1ccncc1` belongs -3.7%.

Consider `COCCNC(=O)c1nc(-c2ccc([S+](C)(=O)[O-])cc2)c2ccccn12`, for which the “activity change, negative = inhibition” value is -0.0535%.

On to `COc1ccc(S(=O)(=O)N2CCN(C(=O)c3cc(-c4ccccc4OC)n[nH]3)CC2)cc1`, for which the “activity change, negative = inhibition” value was 12.6%.

Regarding `CCOc1ccc(CC(=O)N[C@@H]2CN(c3ncccn3)C[C@H]2CN(C)C)cc1`, the “activity change, negative = inhibition” value is -5.61%.

On to `Cc1ccoc1C(=O)N1C[C@@H](COCC2CC2)[C@H](c2ccncc2)C1`, for which the “activity change, negative = inhibition” value is 0%. As to `O=C(Nc1ccc2c(N3CCCCC3)ncnc2c1)c1ccc(F)c(F)c1`, the Potency was 4.73 µM (active). With `Cc1ccc(C(=O)N2CCC(c3c[nH]c4ccccc34)(c3c[nH]c4ccccc34)CC2)cc1`, the Potency was 8.41 µM (active). Consider `CCCOc1ccc(CCc2n[nH]c(=S)n2Cc2ccccc2)cc1`, for which the Potency was 5.31 µM (active). Same read-out and setting: to `CC(C)Oc1ccc(CCc2n[nH]c(=S)n2Cc2ccccc2)cc1` belongs 5.31 µM (active); to `Cc1oc2ccc(O)c(CN(C)Cc3ccccc3)c2c1C(=O)Nc1cccc(C(F)(F)F)c1`, 2.11 µM (active).

For `CCc1nc2ccc(C(=O)NCc3ccccc3C)cc2nc1CC`, the “activity change, negative = inhibition” value is 6.91%.

As to `COc1cc2nc(NCc3ccc(C)cc3)n3nc(-c4ccccc4)nc3c2cc1OC`, the Potency was 0.266 µM (active). For the compound `CCCCn1c(N)c(N(CC(C)C)C(=O)c2cc(-c3ccc(OC)c(OC)c3)nc3ccccc23)c(=O)[nH]c1=O`, the Potency was 11.9 µM (active). On the same count and under the same terms, to `CCn1c(N2CCC(C)CC2)nc2c1c(=O)n(C)c(=O)n2C` belongs 5.96 µM (active); to `C=C[C@]1(C)C[C@@H](OC(=O)CSC(C)(C)CNC(=O)[C@H](N)C(C)C)[C@]2(C)[C@H](C)CC[C@]3(CCC(=O)[C@H]32)[C@@H](C)[C@@H]1O`, 8.41 µM (active); to `CCCC(=O)NC(c1ccccc1)c1ccc2cccnc2c1O` (stereo not drawn), 6.68 µM (active). The same measure, in the same setting: to `Cc1c(N/N=C(\C#N)C(=O)c2ccccc2)c(=O)n(-c2ccccc2)n1C` belongs 6.68 µM (active). Same read-out and setting: to `CCN(CC)CCNc1ccnc2cc(Cl)ccc12` belongs 0.211 µM (active).

As for `Cc1ccc(CN2CCCN(Cc3ccncc3)C(c3ccccc3)CC(=O)NCC2)o1` (stereo not drawn), the Potency was 7.5 µM (active).
